Source: the supplement of paper PMC11732987, “Enantioselective OTUD7B fragment discovery through chemoproteomics screening and high-throughput optimisation” (Communications Chemistry, 2025)

Experiments:
Test in all cases: log2 ratio of Biotin-Ahx-Ub-VS probe labelling (fragment/DMSO); higher = less target engagement (more negative = stronger competition), active = hit call of the paper (q ≤ 0.05, log2 ratio ≤ -1)
Settings in all cases: compound concentration: 200 uM; treatment time: 3 h
[1] = biological target: T1, OTUD6B (UniProt Q8N6M0)
T1 sequence (whole entry): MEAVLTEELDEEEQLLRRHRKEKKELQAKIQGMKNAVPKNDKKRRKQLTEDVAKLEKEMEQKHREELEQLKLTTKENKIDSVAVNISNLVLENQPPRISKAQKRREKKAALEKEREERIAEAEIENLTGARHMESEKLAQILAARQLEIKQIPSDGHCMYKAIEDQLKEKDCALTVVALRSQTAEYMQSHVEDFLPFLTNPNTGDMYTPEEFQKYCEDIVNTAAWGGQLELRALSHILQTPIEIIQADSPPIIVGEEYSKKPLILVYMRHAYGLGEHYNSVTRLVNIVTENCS
Method in brief: (§1)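 Global-median-normalised Spectronaut label-free quantities were compared by unpaired t-test, and values are average log2 ratios of fragment over vehicle. Only proteins with ≥2 unique peptides were used. HEK293T lysate (495 µg per sample) was treated in triplicate with fragment at 200 µM or vehicle for 3 h and then with Biotin-Ahx-Ub-VS at 0.5 µM final for 1 h. Labelled DUBs were then NeutrAvidin-enriched, digested with LysC and trypsin, and run by diaPASEF LC-MS/MS.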

[2] = biological target: T2, OTUD7B (UniProt Q6GQQ9)
T2 sequence (whole entry): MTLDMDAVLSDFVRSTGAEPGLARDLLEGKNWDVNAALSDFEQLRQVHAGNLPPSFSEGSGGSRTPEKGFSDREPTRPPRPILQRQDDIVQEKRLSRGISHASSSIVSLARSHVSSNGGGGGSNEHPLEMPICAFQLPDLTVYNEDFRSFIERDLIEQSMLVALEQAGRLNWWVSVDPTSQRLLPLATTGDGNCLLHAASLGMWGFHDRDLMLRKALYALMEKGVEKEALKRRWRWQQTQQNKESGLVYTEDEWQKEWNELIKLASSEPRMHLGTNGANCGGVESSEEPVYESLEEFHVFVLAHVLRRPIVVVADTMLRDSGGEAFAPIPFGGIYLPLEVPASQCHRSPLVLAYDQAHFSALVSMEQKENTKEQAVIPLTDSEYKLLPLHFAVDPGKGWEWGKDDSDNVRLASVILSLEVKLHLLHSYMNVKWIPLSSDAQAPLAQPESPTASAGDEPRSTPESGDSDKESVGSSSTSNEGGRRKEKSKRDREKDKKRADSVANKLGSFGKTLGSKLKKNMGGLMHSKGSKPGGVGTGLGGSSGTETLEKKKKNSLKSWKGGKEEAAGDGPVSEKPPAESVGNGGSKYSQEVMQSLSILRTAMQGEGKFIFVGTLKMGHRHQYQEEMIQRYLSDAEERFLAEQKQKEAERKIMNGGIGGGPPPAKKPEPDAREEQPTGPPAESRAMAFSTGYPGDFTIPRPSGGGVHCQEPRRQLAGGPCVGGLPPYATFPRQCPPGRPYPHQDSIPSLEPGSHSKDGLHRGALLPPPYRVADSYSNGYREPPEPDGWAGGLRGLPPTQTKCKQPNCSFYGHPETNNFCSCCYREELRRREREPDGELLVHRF
Method in brief: as §1

[3] = biological target: PRPF8 (UniProt Q6P2Q9)
Method in brief: as §1

[4] = biological target: T3, PSMD7 (UniProt P51665)
T3 sequence (whole entry): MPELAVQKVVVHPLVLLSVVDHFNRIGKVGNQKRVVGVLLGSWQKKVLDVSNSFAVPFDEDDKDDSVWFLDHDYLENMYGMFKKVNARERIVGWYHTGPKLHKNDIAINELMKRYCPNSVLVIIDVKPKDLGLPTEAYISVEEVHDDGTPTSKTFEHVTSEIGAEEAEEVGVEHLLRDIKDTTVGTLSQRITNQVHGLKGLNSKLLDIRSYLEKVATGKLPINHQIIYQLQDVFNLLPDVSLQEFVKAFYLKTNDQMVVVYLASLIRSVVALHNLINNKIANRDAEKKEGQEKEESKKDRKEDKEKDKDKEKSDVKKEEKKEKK
Method in brief: as §1

[5] = biological target: UCHL1 (UniProt P09936)
Sequence of UCHL1 (P09936 whole entry, looked up): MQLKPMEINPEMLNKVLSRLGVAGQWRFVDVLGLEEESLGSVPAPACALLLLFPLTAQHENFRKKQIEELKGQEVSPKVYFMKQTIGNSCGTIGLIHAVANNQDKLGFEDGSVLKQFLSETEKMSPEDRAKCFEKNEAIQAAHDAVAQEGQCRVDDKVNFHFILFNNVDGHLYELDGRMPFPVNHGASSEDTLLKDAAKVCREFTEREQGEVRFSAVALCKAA
Method in brief: as §1

[6] = biological target: T4, UCHL3 (UniProt P15374)
T4 sequence (whole entry): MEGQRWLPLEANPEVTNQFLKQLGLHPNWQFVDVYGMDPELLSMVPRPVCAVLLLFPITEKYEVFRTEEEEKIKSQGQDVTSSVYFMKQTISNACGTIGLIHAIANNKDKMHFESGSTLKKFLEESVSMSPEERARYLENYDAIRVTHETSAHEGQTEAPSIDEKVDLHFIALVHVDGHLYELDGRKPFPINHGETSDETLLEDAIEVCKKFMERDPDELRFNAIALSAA
Method in brief: as §1

[7] = biological target: T5, UCHL5 (UniProt Q9Y5K5)
T5 sequence (whole entry): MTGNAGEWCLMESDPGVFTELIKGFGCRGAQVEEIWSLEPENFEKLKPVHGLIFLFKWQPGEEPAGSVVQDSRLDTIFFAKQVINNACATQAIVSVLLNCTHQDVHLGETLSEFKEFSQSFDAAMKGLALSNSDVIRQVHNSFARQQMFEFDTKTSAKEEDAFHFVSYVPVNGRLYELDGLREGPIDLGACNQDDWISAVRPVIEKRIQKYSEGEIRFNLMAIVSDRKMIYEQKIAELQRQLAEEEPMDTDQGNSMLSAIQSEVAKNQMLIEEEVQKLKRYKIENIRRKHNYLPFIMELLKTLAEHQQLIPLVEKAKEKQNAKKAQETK
Method in brief: as §1

[8] = biological target: USP10 (UniProt Q14694)
Sequence of USP10 (Q14694 whole entry): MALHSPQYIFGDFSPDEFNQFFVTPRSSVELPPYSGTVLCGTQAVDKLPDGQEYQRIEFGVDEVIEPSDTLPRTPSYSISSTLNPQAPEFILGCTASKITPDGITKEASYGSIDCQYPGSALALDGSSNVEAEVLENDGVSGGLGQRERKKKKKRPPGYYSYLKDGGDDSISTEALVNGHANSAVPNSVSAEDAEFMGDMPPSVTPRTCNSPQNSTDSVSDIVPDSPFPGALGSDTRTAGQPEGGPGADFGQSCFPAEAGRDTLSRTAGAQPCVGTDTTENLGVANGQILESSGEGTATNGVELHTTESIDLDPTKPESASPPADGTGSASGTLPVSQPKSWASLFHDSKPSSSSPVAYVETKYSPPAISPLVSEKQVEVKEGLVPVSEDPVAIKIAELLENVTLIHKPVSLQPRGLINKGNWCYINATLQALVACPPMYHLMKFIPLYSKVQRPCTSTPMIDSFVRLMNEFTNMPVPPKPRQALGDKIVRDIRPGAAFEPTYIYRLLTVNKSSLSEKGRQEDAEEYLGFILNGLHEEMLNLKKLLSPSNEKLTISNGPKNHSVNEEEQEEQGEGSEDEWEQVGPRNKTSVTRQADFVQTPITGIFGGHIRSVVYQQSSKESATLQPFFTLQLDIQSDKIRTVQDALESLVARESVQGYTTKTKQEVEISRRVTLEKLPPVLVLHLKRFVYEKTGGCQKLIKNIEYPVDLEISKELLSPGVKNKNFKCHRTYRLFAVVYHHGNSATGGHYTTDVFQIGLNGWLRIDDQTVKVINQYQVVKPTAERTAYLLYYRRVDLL
Method in brief: as §1

[9] = biological target: T6, USP15 (UniProt Q9Y4E8)
T6 sequence (whole entry): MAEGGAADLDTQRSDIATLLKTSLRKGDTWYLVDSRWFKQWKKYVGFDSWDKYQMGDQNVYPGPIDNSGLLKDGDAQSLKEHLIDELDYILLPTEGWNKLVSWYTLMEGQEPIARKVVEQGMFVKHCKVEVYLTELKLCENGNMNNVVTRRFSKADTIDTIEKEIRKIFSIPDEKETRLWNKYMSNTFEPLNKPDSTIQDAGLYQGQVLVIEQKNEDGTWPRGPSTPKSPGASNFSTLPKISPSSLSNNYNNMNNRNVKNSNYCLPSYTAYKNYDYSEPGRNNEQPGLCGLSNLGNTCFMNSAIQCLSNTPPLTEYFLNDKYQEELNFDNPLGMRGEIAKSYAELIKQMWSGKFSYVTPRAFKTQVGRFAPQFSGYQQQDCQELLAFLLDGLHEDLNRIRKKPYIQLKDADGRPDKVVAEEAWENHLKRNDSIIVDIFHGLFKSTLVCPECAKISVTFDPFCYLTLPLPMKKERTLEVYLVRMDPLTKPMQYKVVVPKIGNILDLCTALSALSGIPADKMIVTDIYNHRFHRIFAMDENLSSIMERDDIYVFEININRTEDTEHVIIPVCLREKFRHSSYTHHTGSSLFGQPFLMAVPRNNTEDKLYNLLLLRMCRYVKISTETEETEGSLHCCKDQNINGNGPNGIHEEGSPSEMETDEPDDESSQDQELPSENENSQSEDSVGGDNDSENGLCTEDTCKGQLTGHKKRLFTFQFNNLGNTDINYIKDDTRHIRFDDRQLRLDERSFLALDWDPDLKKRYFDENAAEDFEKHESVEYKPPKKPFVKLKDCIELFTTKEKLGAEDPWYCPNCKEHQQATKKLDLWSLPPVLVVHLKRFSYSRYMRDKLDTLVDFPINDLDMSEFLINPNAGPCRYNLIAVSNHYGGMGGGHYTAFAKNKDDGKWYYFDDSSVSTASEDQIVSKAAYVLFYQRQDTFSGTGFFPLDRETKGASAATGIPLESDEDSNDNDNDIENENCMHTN
Method in brief: as §1

Measured: log2 ratio of Biotin-Ahx-Ub-VS probe labelling

COc1cc(Cl)c(C)cc1NC(=O)CCl
inactive: [1] -0.418 | [2] -0.345 | [3] -0.193 | [4] -0.352 | [6] 0.146 | [7] -0.348 | [8] -0.183 | [9] -0.24
active: [5] -1.57
